# Results published in ChEMBL document CHEMBL3988442, “University of Dundee, Small-Polar-MMV Screening Library” (2021).
# Among all 38,000 compounds or so, about 1,200 (3.2%) showed an effect of 50% or more. The median lay at about -58%. Shown is part of a subset that was picked to be rich in strong results.
# System: Plasmodium falciparum
# Assay: Calibr Malaria Delayed Death Assay SOP
# Type: functional, organism-based
# Parameters: scale not given: in the data most compounds retested in dose-response had high values
# Conditions: concentration 4.99e-06 (unit not given; other assays of the set use mol/L)
row,SMILES,Percent Effect
1,Cc1cc(N2CCC(N(C)C(=O)c3ccccc3)CC2)nc(C)n1,16.92%
2,Clc1cc(Cl)cc(CN2CCC(NCc3ncc[nH]3)CC2)c1,83.8%
3,Cc1ccc(N(C)CC(O)COCc2ccccc2)c(C)c1 (centres undefined),-54.55%
4,CCN(Cc1nc(COC)no1)C(=O)CCn1c(C)cc2ccccc21,5.524%
5,CCN(CC1CCCN(CCc2cccc(OC)c2)C1)C(=O)CO (centres undefined),28.13%
6,CC(C)c1nnc2n1CC(CNCc1cccnc1)CC2 (centres undefined),-95.11%
7,COc1ccc(CN2C[C@@H]3OCCN(C)[C@@H]3C2)cc1.O=C(O)C(F)(F)F,-49.2%
8,Cn1cccc1C(=O)N1CCc2onc(Cn3cccn3)c2C1,-37.04%
9,CC1CCCCN1c1nc2c(c(=O)[nH]1)CCN(Cc1ccccc1F)C2 (centres undefined),13.92%
10,CCC(C)N1CCc2nc(N3CCCC3)nc(NC(C)C)c2C1 (centres undefined),77.92%
11,CCc1cnc(N)nc1NC(C)c1cnn(C)c1 (centres undefined),-61.87%
12,CN1CCN(S(=O)(=O)c2cccc(C#N)c2)c2ccc(F)cc21,-39.03%
13,CC(C)OCc1noc(C2CCOC2)n1 (centres undefined),-54.08%
14,Cc1cccc(N2CC[C@H]3[C@H](CO[C@@H]3CN(C)Cc3ccco3)C2)n1.O=C(O)C(F)(F)F.O=C(O)C(F)(F)F,3.761%
15,Cn1nccc1-c1cnc2n1CCC21CCN(C(=O)C2(C)CC2)CC1,-43.4%
16,COCCC(=O)N1CCC2(CCCN2Cc2ccccc2)C1 (centres undefined),-58.21%
17,Nc1cc(-c2cc(O)cc(C(=O)O)c2)c2cc[nH]c2n1,-8.693%
18,O=C(C(CNCc1cccc(O)c1)c1ccccc1)N1CCOCC1 (centres undefined),-54.71%
19,O[C@H]1[C@H](n2cc(-c3cccnc3)nn2)c2ccccc2C12CCNCC2,-21.88%
20,Cc1ccc(CN(c2cc(C)nc3nc(C(F)(F)F)nn23)C2CC2)cc1,93.63%
21,CN(C)CC(=O)N1CCC2(CCc3cc(-c4cccnc4)ccc32)CC1.O=C(O)C(F)(F)F.O=C(O)C(F)(F)F,79.5%
22,COCCN1CCC(c2nc3ccc(NC(C)C)cn3n2)CC1.O=C(O)C(F)(F)F,-58.6%
23,CN1CC(NC(=O)Nc2cnn(-c3ccccc3Cl)c2)CCC1=O (centres undefined),-125.7%
24,CN(C)c1ccc(C(=O)NCc2csc(Br)c2)cn1,-36.5%
25,CC(C)Nc1nc(N2CCCC2)nc2c1CCN(S(C)(=O)=O)CC2.O=C(O)C(F)(F)F.O=C(O)C(F)(F)F,51.48%
26,CCSc1nnc(CCNC(=O)OC(C)(C)C)o1,-74.82%

row,SMILES,Percent Effect
1,O=C1CC(c2ccc3c(c2)OCO3)c2cnn(C3CCCC3)c2N1 (centres undefined),-69.51%
2,O=C1CC2(CCCC2)CC(=O)N1Cc1nc2ncccn2n1,-57.36%
3,Cc1cnn(CCNCC(O)c2ccc3c(c2)OCCO3)c1 (centres undefined),-44.13%
4,CC(C)c1ccc(S(=O)(=O)Cc2nc(N)nc(N(C)C)n2)cc1,-42.62%
5,CCS(=O)(=O)N1CCN(Cc2cccnc2)c2nc(C)ccc2C1.O=C(O)C(F)(F)F.O=C(O)C(F)(F)F,2.753%
6,CNCC(=O)N1CCCC1c1cncc(Oc2ccc(F)cc2)n1.Cl (centres undefined),68.33%
7,O=C(O)C(F)(F)F.c1cncc(N2CCCC3(CCN(CC4CCCO4)CC3)C2)c1 (centres undefined),46.34%
8,O=C(O)C(F)(F)F.O=C(O)C(F)(F)F.c1cncc(-c2ncnc3c2CCN(Cc2ccsc2)CC3)c1,-128.4%
9,CNC(=O)c1cc2c(nc1NCC1CC1)CCN(c1ncccn1)CC2,-64.19%
10,Cc1nc(CNC(=O)NCC(O)c2ccc(F)c(F)c2)cs1 (centres undefined),-178.5%
11,CSC(C)(C)CNC(=O)NC1CCN(CC2CC2)C1 (centres undefined),-39.54%
12,COc1ccc(CCN2CCCC(CN(C)Cc3ccc(C)o3)C2)cc1 (centres undefined),-48.89%
13,CCc1ccccc1OCCN(C)C(=O)CCN1CCCO1,-98.11%
14,Cc1cccn2cc(CNCc3cccc4c3OCCCO4)nc12,52.57%
15,CCc1nccn1-c1cncc(C2CCCN2Cc2ccccn2)n1 (centres undefined),-28.75%
16,COc1ccc2c(c1)C(NCCc1ccccn1)CCCO2 (centres undefined),57.17%
17,Cc1oc(-c2nc(C#N)c(N(C)C)o2)cc1S(=O)(=O)N1CCCCCC1,-117.8%
18,CC(C)CC(=O)N1CCC2(CC1)OC(C(N)=O)Cn1ccnc12.O=C(O)C(F)(F)F (centres undefined),-41.43%
19,CN(CCO)c1nc(-c2ccccn2)nc2c1CCNC2,-87.29%
20,O[C@@]1(CN2CCN(Cc3ccncc3)CC2)CCCN2CCCC[C@@H]21,-71.07%
21,CCc1cnc(CN(C)C2CCN(CCCS(=O)(=O)NC)C2)o1 (centres undefined),-85.83%
22,Cc1nn(C)c(N2CCOCC2)c1CNCC1CCS(=O)(=O)C1 (centres undefined),-69.07%
23,CC(C)(C)c1ccc(C2(C(=O)NCCCS(C)(=O)=O)CC2)cc1,-66.39%
24,Cc1cccc(CN2CCCC3(CCN(CC4CCCO4)CC3)C2)n1.O=C(O)C(F)(F)F.O=C(O)C(F)(F)F (centres undefined),42.53%
25,COCC1CN(CCOc2ccc(Cl)cc2)Cc2c1cnn2C.O=C(O)C(F)(F)F.O=C(O)C(F)(F)F (centres undefined),-4.236%
26,CN(C)[C@@H]1CCN(S(=O)(=O)c2cn(C)cn2)[C@H]1Cc1cccnc1.O=C(O)C(F)(F)F.O=C(O)C(F)(F)F.O=C(O)C(F)(F)F,-62.43%

row,SMILES,Percent Effect
1,O=C(c1ccc2c(c1)OCO2)N1CCCSCC1CN1CCCC1 (centres undefined),-7.883%
2,CC(C)n1cc(N2CC(C(=O)N3CCN(C)CC3)CC2=O)cn1 (centres undefined),-61.38%
3,CSc1ccc(-c2nc(CN3CCC(C(N)=O)CC3)c(C)o2)cc1,-89.92%
4,O=c1[nH]nc2c(S(=O)(=O)N3CCCCC3)cccn12,-53.1%
5,CCOC(=O)CN(C)Cc1cnc(C)s1,-144.9%
6,O=C1NCCCCC1Sc1ccc(F)cc1F (centres undefined),-40.24%
7,COC(=O)c1cccc(C(=O)N2CCN(c3ccc(Cl)cc3)CC2)n1,-128.8%
8,Cc1cccc(CN2CCC3(CCCN(Cc4cnn(C)c4)C3)C2)n1.O=C(O)C(F)(F)F.O=C(O)C(F)(F)F (centres undefined),-27.4%
9,Cc1ccnc(NC(=O)C2CCN(CCCn3ccnc3C)CC2)c1,23.63%
10,CN(C)[C@@H]1CCN(c2ncccn2)[C@H]1Cc1cccnc1.O=C(O)C(F)(F)F.O=C(O)C(F)(F)F,10.59%
11,O=C(c1ccc(=O)[nH]c1)N1C[C@@H]2CC[C@H](C1)N(Cc1ccccc1)C2,-23.45%
12,COC[C@H](C)Nc1cc(C)c2ccc(SC)cc2n1,74.39%
13,O=C(NC1CCN(c2cccc(C(F)(F)F)n2)CC1)C1CC1,-20.01%
14,Brc1ccc(CN2CCC(NCc3ncc[nH]3)CC2)cc1,82.48%
15,CSc1ccc(OCCN2CCNC(=O)C2C)cc1 (centres undefined),-33.67%
16,CC(C)N(CC1CCCN(CC(N)=O)C1)C(=O)OC(C)(C)C (centres undefined),-15.39%
17,CNS(=O)(=O)c1cccc(C(C)NCc2ccco2)c1 (centres undefined),0.2758%
18,CN(C)Cc1nc(-n2cnc(C(=O)NC3CCCC3)c2)n2ccccc12,8.682%
19,CCc1ccccc1CNC(=O)CNCC(F)(F)F,-137.2%
20,COc1cc(CNCC(O)c2ccccc2)cc2c1OCO2.Cl (centres undefined),59.91%
21,Cc1c(C(=O)NC2=NCCS2)cnn1-c1ccc(Cl)cc1,-71.42%
22,CC(C)n1nnnc1-c1ccc(NC(=O)N(C)CCN(C)C)cc1F,-66.24%
23,COC1COC2(CCN(C(=O)c3ccc4ccccc4c3)CC2)C1 (centres undefined),-205.6%
24,CN1CCC2(CC1)OC(C(=O)NCc1cccnc1)Cn1ccnc12 (centres undefined),-146%
25,CCN(C)CC1CCN(C(=O)Nc2ccc(C)cc2)C1 (centres undefined),-13.91%
26,O=C(c1cscn1)N1CCc2ncc(Cn3cncn3)n2CC1,-88.92%

row,SMILES,Percent Effect
1,Cc1ncsc1-c1nnc(C2CCN(Cc3ccc(Cl)cc3)CC2)o1,-44.81%
2,O=C(c1cnc2ccc(Cl)cc2c1NCc1ccco1)N1CCCCC1,-150.7%
3,CC(C1CCN(Cc2ccc(N(C)C)nc2)CC1)N1CCOCC1 (centres undefined),-9.646%
4,O=C(O)C(F)(F)F.O=C(O)C(F)(F)F.O=C(O)C(F)(F)F.c1coc(CN2CCC3(CC2)COCCN(CCN2CCCC2)C3)c1,-114.4%
5,Cc1c(C(=O)N2CCCC2c2cnn(C)c2)cnn1-c1ccccc1 (centres undefined),-71.93%
6,Cc1ccccc1CC1(C(=O)O)CCCN(c2ncnc3[nH]ccc23)C1 (centres undefined),-4.529%
7,CCSCc1cccc(NCc2cccnc2)c1,-120.6%
8,O=C(NC1CC1)c1cc2c(s1)CCN2C(=O)C1CC1,-64.25%
9,CN(Cc1cccnc1)[C@@H]1CN(c2ccccn2)[C@@H]2CCCO[C@H]12,-39.6%
10,O=C1CC2(CCN(CC3CC3)CC2)CN1Cc1cc(F)cc(F)c1,9.433%
11,CCOC1CCN(C(=O)c2ccc(-n3ncc(C#N)c3N)cc2)CC1,-36.9%
12,COc1cc(NC(=O)c2cc(Cl)ccc2F)c(C(=O)N(C)C)cc1OC,-86.88%
13,CN(Cc1cccs1)Cc1nnsc1Cl,-133.9%
14,Cc1cccc(N2CC[C@H]3CO[C@H](CN(C)Cc4ccco4)[C@H]3C2)n1,48.83%
15,CN(Cc1nnc(C2CCC2)o1)C(C(N)=O)c1cccc(F)c1 (centres undefined),-103%
16,COc1ncc(C2(O)CCN(Cc3cc(F)cc(F)c3)CC2)c(OC)n1,-99.52%
17,COc1ccc(NCC(=O)NCC(=O)N2CCCC2)c(C(F)(F)F)c1,-93.16%
18,CS(=O)(=O)NC[C@H]1Cn2c(-c3ccc(Cl)cc3)cnc2CO1,56.68%
19,CCOC(=O)C1=NOC(Cc2cc(OC)c3c(c2)OCO3)C1 (centres undefined),-124.2%
20,OCCN1CCC(F)(F)C2(CCN(c3cccnc3)C2)C1 (centres undefined),-53.32%
21,Cc1ccccc1CN(CCN(C)C)Cc1ccc(S(C)(=O)=O)cc1,79.52%
22,CCc1ccc(OCC(O)CN2CCN(CC)CC2)cc1 (centres undefined),-62.39%
23,COc1cc(CN2CCCC23CCN(c2ccccn2)CC3)ccc1F,1.862%
24,CC1N(c2cnn(C)c2)C(=O)COC12CCN(Cc1ccoc1)CC2 (centres undefined),-59.84%
25,CN(C)C(=O)Cc1nc(CN2CCCCC2Cn2cccn2)cs1 (centres undefined),-103.2%
26,CCN(CCN1CCOCC1)C(=O)c1cccnc1,-63.54%
